Several values for one entry are separate records, joined by “and”; a condition that tells them apart may be missing. Identical values can stand only once. Results filed as inconclusive are left out. Entries that show only a call come without a potency. More than one record can exist for a structure, and the calls need not agree. Activity calls are given as the source filed them. Unless noted, calls come from the whole dose curve.
How the values were obtained:
[1] = Nuclear factor erythroid 2-related factor 2/antioxidant responsive element (Nrf2/ARE) small molecule agonists: qHTS cell viability counter screen in human keratinocytes (AID 1919968; active = well fitted curve in the direction sought with a large enough effect in the repeat runs; an effect the other way counts as inactive or inconclusive; note: nearly all actives have a fitted effect of over 55% in size; note: potency is the fitted concentration of half-maximal effect)
Method in brief: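 Measured as CellTiter-Fluor fluorescence, this readout tracks cytotoxicity in the same wells as the ARE-luciferase screen. HaCaT reporter cells (1,500/well) received compounds after a 5 h pre-incubation and were exposed for 23 h.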

[2] = target: Gonadotropin-releasing hormone receptor (Homo sapiens) (UniProt P30968); assay: Human gonadotropin-releasing hormone receptor (GnRHR) small molecule agonists, calcium flux assay in GnRHR-HEK293 cells (AID 1920063); note: nearly all actives have a fitted effect of over 35% in size
Chain of Gonadotropin-releasing hormone receptor (Homo sapiens) (P30968 whole entry, looked up): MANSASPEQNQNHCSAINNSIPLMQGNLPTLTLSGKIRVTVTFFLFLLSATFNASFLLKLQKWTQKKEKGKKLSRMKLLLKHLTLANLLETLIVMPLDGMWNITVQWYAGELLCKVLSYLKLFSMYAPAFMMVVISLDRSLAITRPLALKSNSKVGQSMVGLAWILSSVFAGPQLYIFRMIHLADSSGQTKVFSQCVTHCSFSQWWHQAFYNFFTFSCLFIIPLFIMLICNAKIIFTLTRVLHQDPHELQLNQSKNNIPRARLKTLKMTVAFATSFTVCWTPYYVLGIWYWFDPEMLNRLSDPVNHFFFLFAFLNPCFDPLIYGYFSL
Method in brief: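 Fluorescence kinetics (480 nm excitation, 540 nm emission; 3 min, 1 s steps) report calcium mobilisation in human GnRHR-HEK293 cells in agonist mode. Dye incubation: 1 h, 37 C.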

[3] = target: KiSS-1 receptor (Homo sapiens) (UniProt Q969F8); assay: Human kisspeptin (KISS1R) small molecule agonists, calcium flux assay in KISS1R-HEK293 cells (AID 1920064; active = well fitted curve in the direction sought with a large enough effect in the repeat runs; an effect the other way counts as inactive or inconclusive)
Chain of KiSS-1 receptor (Homo sapiens) (Q969F8 whole entry, looked up): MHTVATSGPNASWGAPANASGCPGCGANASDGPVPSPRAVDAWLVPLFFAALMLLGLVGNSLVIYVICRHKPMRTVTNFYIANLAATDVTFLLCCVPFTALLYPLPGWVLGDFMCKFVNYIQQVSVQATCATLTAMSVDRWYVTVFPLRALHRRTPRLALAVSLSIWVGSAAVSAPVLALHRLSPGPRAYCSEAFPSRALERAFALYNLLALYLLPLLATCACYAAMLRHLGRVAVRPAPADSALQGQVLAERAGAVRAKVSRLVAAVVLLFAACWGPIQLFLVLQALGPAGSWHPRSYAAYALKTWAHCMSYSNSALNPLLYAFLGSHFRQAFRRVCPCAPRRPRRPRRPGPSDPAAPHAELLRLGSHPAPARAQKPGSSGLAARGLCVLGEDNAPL
Method in brief: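 Measures KISS1R agonism through calcium-sensitive dye fluorescence in stably transfected HEK293 cells, read for 3 min after pin-tool compound delivery; 15-point titrations in triplicate.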

[4] = G protein-coupled receptor (GPCR) small molecule agonists, calcium flux assay: HEK293 wild type cell line counter screen (AID 1920065)
Method in brief: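 Readout: fluorescence at 480 nm excitation/540 nm emission, sampled at 1 s intervals for 3 min. Cells had been cultured 18 h, then dye-loaded 1 h at 37 C before compound or ATP addition.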

[5] = p53 small molecule agonists, cell-based qHTS assay with human liver microsomes (AID 1963577)
Method in brief: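 Compounds act here after metabolic activation: human liver microsomes and NADPH, both at 0.5 mg/mL final, were co-added to p53RE-bla cells. Incubation ran 16 h at 37 C, followed by LiveBLAzer detection.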

[6] = p53 small molecule agonists, cell-based qHTS assay with rat liver microsomes (AID 1963578)
Method in brief: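 Read-out is beta-lactamase reporter fluorescence (LiveBLAzer, 2 h, room temperature, dark) in p53RE-bla cells treated 16 h at 37 C with compound, rat liver microsomes and NADPH, both 0.5 mg/mL final.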

[7] = p53 small molecule agonists, cell-based qHTS assay with human liver microsomes: qHTS cell viability counter screen (AID 1963579); note: nearly all actives have a fitted effect of over 45% in size; note: potency is the fitted concentration of half-maximal effect
Method in brief: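 Cells carrying the p53 response-element beta-lactamase reporter are treated for 16 h at 37 C with test compounds in the presence of human liver microsomes and NADPH (both 0.5 mg/mL final); ATP-based CellTiter-Glo luminescence then reports viability.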

[8] = p53 small molecule agonists, cell-based qHTS assay with rat liver microsomes: qHTS cell viability counter screen (AID 1963580); note: nearly all actives have a fitted effect of over 45% in size
Method in brief: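 In HCT-116 cells carrying a p53 response element-bla reporter, compounds were metabolically activated in situ by rat liver microsomes with NADPH over 16 h. Cell ATP content then served as the cytotoxicity measure.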

[9] = p53 small molecule agonists, cell-based qHTS assay: qHTS cell viability counter screen (AID 1963581); note: nearly all actives have a fitted effect of over 45% in size
Method in brief: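 In the same plates used for the p53 bla reporter, HCT-116 cells given compounds for 16 h at 37 C received CellTiter-Glo; luminescence was recorded 30 min later at room temperature.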

[10] = target: 5-hydroxytryptamine receptor 2A (Homo sapiens) (UniProt P28223); assay: 5-hydroxytryptamine receptor 2A (HTR2A) small molecule antagonists, cell-based qHTS assay (AID 1963586); note: nearly all actives have a fitted effect of over 45% in size
Chain of 5-hydroxytryptamine receptor 2A (Homo sapiens) (P28223 whole entry, looked up): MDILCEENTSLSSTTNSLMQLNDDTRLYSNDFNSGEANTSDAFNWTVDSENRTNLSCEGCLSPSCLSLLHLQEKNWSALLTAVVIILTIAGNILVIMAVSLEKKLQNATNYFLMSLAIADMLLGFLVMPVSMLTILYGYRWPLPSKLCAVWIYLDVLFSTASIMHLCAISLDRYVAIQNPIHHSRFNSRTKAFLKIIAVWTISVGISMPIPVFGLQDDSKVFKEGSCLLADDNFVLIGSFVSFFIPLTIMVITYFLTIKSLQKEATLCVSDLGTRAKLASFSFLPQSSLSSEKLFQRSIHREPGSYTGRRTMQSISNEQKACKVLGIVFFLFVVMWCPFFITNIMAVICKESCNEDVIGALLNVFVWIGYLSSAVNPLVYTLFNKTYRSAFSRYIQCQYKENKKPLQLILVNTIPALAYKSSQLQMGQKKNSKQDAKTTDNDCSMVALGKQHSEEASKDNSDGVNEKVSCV
Method in brief: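 Antagonist-mode intracellular calcium assay: DOI (4 nM) added after 5 min compound pre-incubation at room temperature to dye-loaded HTR2A-CHO cells. Fluorescence followed for 3 min, sampled every second.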

[11] = target: Muscarinic acetylcholine receptor M1 (Homo sapiens) (UniProt P11229); assay: Cholinergic receptor muscarinic 1 (CHRM1) small molecule antagonists, cell-based qHTS assay (AID 1963588); note: nearly all actives have a fitted effect of over 40% in size; note: potency is the fitted concentration of half-maximal effect
Chain of Muscarinic acetylcholine receptor M1 (Homo sapiens) (P11229 whole entry, looked up): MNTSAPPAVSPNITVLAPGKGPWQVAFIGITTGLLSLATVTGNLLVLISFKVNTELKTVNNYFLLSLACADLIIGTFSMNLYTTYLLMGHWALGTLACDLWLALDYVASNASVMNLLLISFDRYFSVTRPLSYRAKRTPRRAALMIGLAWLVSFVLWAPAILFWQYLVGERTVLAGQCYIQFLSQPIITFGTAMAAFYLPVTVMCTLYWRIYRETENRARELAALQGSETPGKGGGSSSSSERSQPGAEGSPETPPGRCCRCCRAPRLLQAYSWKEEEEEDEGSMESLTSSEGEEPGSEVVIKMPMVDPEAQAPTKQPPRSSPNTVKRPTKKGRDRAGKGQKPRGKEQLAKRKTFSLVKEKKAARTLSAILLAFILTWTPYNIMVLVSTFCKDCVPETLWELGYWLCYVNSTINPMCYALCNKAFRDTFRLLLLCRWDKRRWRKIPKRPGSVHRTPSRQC
Method in brief: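 CHRM1-CHO calcium-flux assay, antagonist mode. Cells were seeded 18 h, dye-loaded 1 h at 37 C and given compound for 5 min at RT, then acetylcholine was added at 50nM. FDSS fluorescence was read 3 min; 15 concentrations, three runs.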

[12] = target: Muscarinic acetylcholine receptor M1 (Homo sapiens) (UniProt P11229); assay: Cholinergic receptor muscarinic 1 (CHRM1) small molecule agonists, cell-based qHTS assay (AID 1963589); note: nearly all actives have a fitted effect of over 35% in size
Method in brief: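 Each compound was tested at 15 concentrations across three independent runs on dye-loaded CHO cells stably expressing human CHRM1, reading intracellular calcium fluorescence kinetically at 1 sec intervals.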

[13] = cAMP Responsive Elements (CRE) small molecule agonists, cell-based qHTS assay (AID 1963590)
Method in brief: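 Cell line: CRE-bla HEK 293T; medium DMEM/10% dialyzed FBS/0.1 mM NEAA/1 mM pyruvate/25 mM HEPES; 3 h compound exposure; beta-lactamase FRET readout after 2 h substrate loading at RT.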

[14] = cAMP Responsive Elements (CRE) small molecule antagonists, cell-based qHTS assay (AID 1963591; active = well fitted inhibition curve with a large enough effect in the signal ratio in the repeat runs, not every such curve was filed as active; the % refers to the signal ratio)
Method in brief: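 Inhibition of NKH477-driven (0.25 uM final) CRE-beta-lactamase signal in HEK293T cells, 3 h compound exposure at 37 °C, detected by FRET substrate fluorescence.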

[15] = target: Beta-2 adrenergic receptor (Homo sapiens) (UniProt P07550); assay: Adrenergic beta2 receptor (ADRB2) small molecule antagonists, cell-based qHTS assay (AID 1963592); note: series mostly up to about 92 µM; nearly all actives have a fitted effect of over 50% in size
Chain of Beta-2 adrenergic receptor (Homo sapiens) (P07550 whole entry, looked up): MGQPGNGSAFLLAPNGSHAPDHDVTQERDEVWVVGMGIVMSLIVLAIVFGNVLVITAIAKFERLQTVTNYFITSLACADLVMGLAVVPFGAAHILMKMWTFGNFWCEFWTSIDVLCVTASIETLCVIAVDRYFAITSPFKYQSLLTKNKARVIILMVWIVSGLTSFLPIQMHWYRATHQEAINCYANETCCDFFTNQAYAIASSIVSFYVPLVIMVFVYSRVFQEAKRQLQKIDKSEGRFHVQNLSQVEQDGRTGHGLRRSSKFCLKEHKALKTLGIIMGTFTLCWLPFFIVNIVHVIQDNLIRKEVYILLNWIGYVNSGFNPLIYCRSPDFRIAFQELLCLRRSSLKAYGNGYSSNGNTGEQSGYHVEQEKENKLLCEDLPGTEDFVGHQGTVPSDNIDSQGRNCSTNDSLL
Method in brief: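 Cells (CHO, stable ADRB2 overexpression) incubated 18-20hr at 37C; compounds added from DMSO; agonist mix (1nM isoproterenol, 100uM IBMX, 25uM Ro-20-1724) added; 0.5hr RT; d2-cAMP and anti-cAMP-cryptate added; 1hr RT; 665/615 nm read.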

[16] = target: D(2) dopamine receptor (Homo sapiens) (UniProt P14416); assay: Dopamine D2 receptor (DRD2) small molecule agonists, cell-based qHTS assay (AID 1963594); note: nearly all actives have a fitted effect of over 35% in size
Chain of D(2) dopamine receptor (Homo sapiens) (P14416 whole entry, looked up): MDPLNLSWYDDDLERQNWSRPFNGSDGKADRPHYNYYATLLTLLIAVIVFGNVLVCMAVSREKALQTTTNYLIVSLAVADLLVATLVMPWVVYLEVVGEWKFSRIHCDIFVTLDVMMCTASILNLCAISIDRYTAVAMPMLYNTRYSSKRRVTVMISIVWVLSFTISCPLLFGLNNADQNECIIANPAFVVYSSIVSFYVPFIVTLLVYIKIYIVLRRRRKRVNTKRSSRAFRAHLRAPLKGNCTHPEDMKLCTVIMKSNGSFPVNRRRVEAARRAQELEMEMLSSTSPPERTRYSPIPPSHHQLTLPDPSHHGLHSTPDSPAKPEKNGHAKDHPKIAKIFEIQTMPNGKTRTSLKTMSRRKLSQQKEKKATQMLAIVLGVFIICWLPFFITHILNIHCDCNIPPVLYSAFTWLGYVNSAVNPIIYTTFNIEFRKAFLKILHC
Method in brief: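 HEK293 cells stably expressing DRD2 were cultured 24 h at 37 C, then given Ro20-1724 (0.1 mM final) and compounds for 10 min at room temperature. NKH477 (200nM) was then added for 30 min. cAMP was read by HTRF.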

[17] = target: D(2) dopamine receptor (Homo sapiens) (UniProt P14416); assay: Dopamine D2 receptor (DRD2) small molecule antagonists, cell-based qHTS assay (AID 1963595; active = well fitted inhibition curve with a large enough effect in the signal ratio in the repeat runs, with a control signal flat; the % refers to the signal ratio)
Method in brief: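 HEK293 cells stably expressing DRD2, preincubated with 0.1 mM Ro20-1724 and compounds 10 min, were stimulated with 200 nM NKH477 plus 12 nM quinpirole for 30 min at room temperature; cAMP measured by HTRF (665/620 nm).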

[18] = target: 5-hydroxytryptamine receptor 2A (Homo sapiens) (UniProt P28223); assay: 5-hydroxytryptamine receptor 2A (HTR2A) small molecule agonists, cell-based qHTS assay (AID 1963587); note: nearly all actives have a fitted effect of over 30% in size
Method in brief: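 HTR2A-CHO cells, plated 18 h at 37 C/5% CO2, dye-loaded 1 h at 37 C; compounds in DMSO added by pin tool (agonist mode). Intracellular calcium flux read as kinetic fluorescence on FDSS over 2 min at 1 s intervals.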

[19] = target: Beta-2 adrenergic receptor (Homo sapiens) (UniProt P07550); assay: Adrenergic beta2 receptor (ADRB2) small molecule agonists, cell-based qHTS assay (AID 1963593);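 note: CHO cells stably overexpressing human ADRB2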
Method in brief: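 CHO cells stably over-expressing ADRB2 were plated overnight at 37C, then dosed with compounds plus a stimulation mix containing 100uM IBMX and 25uM Ro-20-1724 for 0.5hr at room temperature. cAMP was measured by HTRF competition, 1hr.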

[20] = p53 small molecule agonists, cell-based qHTS assay (AID 1963582; active = well fitted activation curve with a large enough effect in the signal ratio in the repeat runs, not every such curve was filed as active; the % refers to the signal ratio; note: potency is the fitted concentration of half-maximal effect)
Method in brief: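 Compounds are pin-transferred in DMSO onto p53RE-bla cells and incubated 16 h at 37 C. The B/G FRET beta-lactamase substrate is then applied for 2 h at RT and fluorescence recorded.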

Row | SMILES | Potency [1] | Potency [2] | Potency [3] | Potency [4] | Potency [5] | Potency [6] | Potency [7] | Potency [8] | Potency [9] | Potency [10] | Potency [11] | Potency [12] | Potency [13] | Potency [14] | Potency [15] | Potency [16] | Potency [17] | Potency [18] | Potency [19] | Potency [20]
1 | S=c1[nH]c2ccccc2[nH]1 | inactive | inactive | inactive | inactive | inactive | inactive | inactive | inactive | inactive | inactive | inactive | inactive | inactive | inactive | inactive | inactive | inactive | – | – | –
2 | CC1CC(=O)O1 (stereo unspecified) | inactive | inactive | inactive | inactive | – | – | inactive | inactive | inactive | inactive | inactive | inactive | – | inactive | inactive | inactive | inactive | inactive | inactive | –
3 | O=C(O)CCl | inactive | inactive | inactive | inactive | – | – | inactive | inactive | inactive | inactive | inactive | inactive | inactive | inactive | inactive | inactive | – | inactive | inactive | –
4 | Oc1ccc(Cl)cc1 | inactive | inactive | inactive | inactive | inactive | inactive | – | – | inactive | inactive | inactive | inactive | inactive | inactive | inactive | inactive | inactive | inactive | inactive | inactive
5 | Nc1nc(N)nc(NC2CC2)n1 | inactive | inactive | inactive | inactive | inactive | – | inactive | inactive | inactive | – | – | – | inactive | inactive | inactive | inactive | inactive | – | inactive | inactive
6 | CC(C)CC(C)(c1ccc(O)cc1)c1ccc(O)cc1 | 27.4 µM (active) and 38.6 µM (active) | inactive | inactive | inactive | inactive | inactive | inactive and 36.3 µM (active) | – | inactive | – | inactive | inactive | – | – | inactive | inactive | – | inactive | – | inactive
7 | CCN(CC)C(=O)SCc1ccc(Cl)cc1 | inactive | inactive | inactive | inactive | – | – | inactive | inactive | – | – | – | inactive | inactive | inactive | inactive | inactive | – | inactive | – | inactive
8 | ClC(Cl)=C(c1ccc(Cl)cc1)c1ccc(Cl)cc1 | 39.5 µM (active) | inactive | inactive | inactive | – | inactive | inactive | inactive | inactive | inactive | inactive | inactive | inactive | inactive | inactive | inactive | inactive | inactive | inactive | inactive
9 | CC(C)c1ccc(CO)cc1 | inactive | inactive | inactive | inactive | inactive | inactive | – | inactive | inactive | inactive | inactive | inactive | inactive | inactive | inactive | inactive | inactive | inactive | – | inactive
10 | CCOP(=S)(OCC)Oc1ccc([N+](=O)[O-])cc1 | inactive | inactive | inactive | inactive | – | – | inactive | inactive | inactive | – | 9.54 µM (active) and 18.3 µM (active) | inactive | inactive | inactive | inactive | inactive | inactive | inactive | inactive | inactive
11 | CSc1nc(NC(C)C)nc(NC(C)C)n1 | inactive | inactive | inactive | inactive | inactive | inactive | inactive | inactive | – | inactive | inactive | inactive | inactive | – | inactive | inactive | inactive | inactive | inactive | –
12 | CC[N+](CC)(CC)CC | inactive | inactive | inactive | inactive | – | – | inactive | – | inactive | inactive | inactive | – | inactive | inactive | inactive | – | inactive | inactive | inactive | –
13 | O=C(O)CCCOc1ccc(Cl)cc1Cl | inactive | inactive | inactive | inactive | inactive | inactive | inactive and 29.4 µM (active) | inactive | inactive | inactive | inactive | – | – | – | inactive | inactive | inactive | inactive | inactive | –
14 | Cc1ccc2c(c1N)C(=O)c1ccccc1C2=O | inactive | inactive | inactive | inactive | – | inactive | inactive | inactive | inactive | inactive | inactive | inactive | – | inactive | inactive | – | inactive | inactive | inactive | –
15 | O=c1[nH]c(=O)n(Cl)c(=O)n1Cl | inactive | inactive | inactive | inactive | – | – | inactive | inactive | inactive | inactive | inactive | inactive | inactive | – | inactive | inactive | inactive | inactive | – | –
16 | COC(=O)Nc1nc2ccccc2[nH]1 | inactive | inactive | inactive | inactive | inactive | inactive | – | inactive | – | inactive | inactive | – | inactive | – | inactive | inactive | – | inactive | inactive | 9.13 µM (active)

Source: PubChem BioAssay (Tox21)
